Measurements as given in PubChem BioAssay (NCI).
This is part of a sample that, as a whole, favours compounds with a hit. Of some 79,000 tested, about 15% had one in any assay. Values without a mark were called inactive. Calls of active or inactive are those of the source. Rule as the data show it: active = growth inhibition above about 70%; inactive = the rest.

Key:
[1] = NCI Yeast Anticancer Drug Screen. Data for the rad50 strain (AID 155);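 also: 0% = growth of vehicle-only cultures of the same strain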; settings: S. cerevisiae rad50 strain growth inhibition; at 50.0 µM; active compounds read high
Outline: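 Yeast carrying a defined DNA repair defect were exposed to test compounds, and growth was compared with vehicle-treated controls to give percent inhibition.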

[2] = NCI Yeast Anticancer Drug Screen. Data for the mec2-1 strain (AID 157); settings: S. cerevisiae mec2-1 strain, at 50.0 µM, active compounds read high
Outline: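 mec2-1 yeast strain, carrying an alteration in DNA damage repair or cell cycle control, was exposed to compounds; growth inhibition was measured relative to vehicle-treated controls.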

[3] = NCI Yeast Anticancer Drug Screen. Data for the sgs1 mgt1 strain (AID 161);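 also: 0% = growth of cultures given vehicle only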; settings: S. cerevisiae sgs1 mgt1 strain, at 50.0 µM, active compounds read high
Outline: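 Growth of a repair-deficient yeast mutant was monitored after compound treatment and expressed as inhibition relative to vehicle-treated cultures.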

[4] = NCI Yeast Anticancer Drug Screen. Data for the cln2 rad14 strain (AID 165);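 also: 0% = growth equal to vehicle treated cultures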; settings: S. cerevisiae cln2 rad14 strain, at 50.0 µM, active compounds read high
Outline: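 Yeast carrying cln2 and rad14 alterations (cell cycle control and DNA damage repair) were exposed to compounds. Growth inhibition was measured against vehicle-treated controls.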

[5] = NCI Yeast Anticancer Drug Screen. Data for the bub3 strain (AID 167); settings: S. cerevisiae bub3 mutant strain, at 50.0 µM, active compounds read high
Outline: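 Compounds were applied to a genetically altered yeast strain carrying a cell-cycle control defect. Growth inhibition was scored against vehicle-treated controls.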

[6] = NCI Yeast Anticancer Drug Screen. Data for the mlh1 rad18 strain (AID 175); settings: S. cerevisiae mlh1 rad18 strain growth inhibition; at 50.0 µM; active compounds read high
Outline: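 Growth inhibition of the yeast strain was measured after compound exposure and expressed relative to vehicle-treated controls. The strain carries defined defects in DNA damage repair.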

Row | SMILES | growth inhibition [1] | growth inhibition [2] | growth inhibition [3] | growth inhibition [4] | growth inhibition [5] | growth inhibition [6]
1 | Cc1cc2c(=O)c3ccccc3[nH]c2c(C(=O)O)c1C | 5.35% | 0.85% | 8.25% | 10.2% | -14.7% | 38.2%
2 | CCOCCOC(=O)CCCCCCCCC(=O)OCCOCC | 9.7% | 11.9% | 12.6% | 37.9% | 25.6% | 25.9%
3 | O=c1[nH]nnc2cc(Cl)ccc12 | 0% | 6.15% | -4.65% | -12.2% | 2% | -1.3%
4 | O=C(O)C1CCCCN1/N=C/c1cccc([N+](=O)[O-])c1 (stereo unspecified) | 36% | 11.9% | 22% | 1.3% | 26.9% | 11.9%
5 | O=C(N=C1C(=O)C2(CCCCC2)C2(N=C(c3ccccc3)OC2=O)C12CCCCC2)c1ccccc1 (stereo unspecified) | 11.8% | 8.75% | 9.35% | -5.05% | -2.35% | 14.5%
6 | CCc1ccc2[nH]c(C(=O)O)cc2c1 | -15.4% | -18.4% | -1.75% | -11.8% | -21.6% | 4.45%
7 | CC(=O)NNc1ncc(C(=O)/C=C/c2ccccc2C)s1 | 31.1% | 16.1% | 12.5% | 29.1% | 22.3% | 36.6%
8 | NNC(=O)c1c(-c2cccnc2)cnc2ccccc12 | -29.4% | -20.6% | -29.3% | -6.8% | -4.8% | -31.4%
9 | C#CC(C)(C)CC | 21.4% | -16.4% | 8.35% | 19.8% | -8.1% | 17.4%
10 | N#Cc1nc(-c2ccccc2C(=O)O)oc1N | -0.5% | 9.8% | -16.1% | 5.7% | -7.15% | -62%
11 | CC(C)CC(NC(=O)C(C)NC(=O)C(NC(=O)OCc1ccccc1)C(C)O)C(=O)NC(CC(C)C)C(=O)NCC(=O)NN (stereo unspecified) | 12.1% | 1.9% | 0.05% | -0.3% | -5.1% | -15.6%
12 | C[S+]1CC2C3CC(C#N)C(C3)C2C1 (stereo unspecified) | 2.4% | 11.2% | 2.95% | -28.1% | -1.85% | 16.9%
13 | C=CS(=O)(=O)CCOc1ccc(Cl)cc1Cl | 98.8% (active) | 99.2% (active) | 99.7% (active) | 97.8% (active) | 98.4% (active) | 98.9% (active)
14 | CC#CCOC(=O)c1ccccc1OC(C)=O | 27.8% | -1.75% | 23.9% | 9.7% | 26.9% | 19.1%
15 | CCOC(=O)C(=O)C(/C(=N/N(C)C)C(=O)Nc1ccc(C)cc1C)c1nc2ccccc2[nH]c1=O (stereo unspecified) | -21.7% | -22.1% | 3.8% | 11.7% | 1% | 12.5%
16 | CCOc1ccc2nc(NC(=O)/C(CC(=O)CC(C3=C(O)c4ccccc4CC3=O)c3ccccc3)=N\O)sc2c1 (stereo unspecified) | -0.85% | -7% | -12.6% | -18.6% | -0.25% | -20.1%
17 | CSCNC(=S)Nc1ccc(Cl)c(Cl)c1 | 59.2% | 45% | 35% | 23.4% | 53% | 61.3%
18 | C=CCNC(=S)Nc1c(C)cc(C)cc1C | 7.2% | 8.4% | 9.65% | -51.4% | 4.3% | 12.2%
19 | CC1CCOC2(CCCCC2)O1 (stereo unspecified) | -12.6% | -7.15% | -8.85% | -32.9% | -2.65% | 16.2%
20 | O=C(Nc1ccccc1Cl)c1ccc(Cl)cc1 | 4.75% | 14.9% | 8.05% | -16.2% | 29.1% | -4.75%
21 | Cc1c(CCOC=O)c(=O)[nH]c2nncn12 | -15.5% | -29.6% | -18.3% | 16.9% | -9.65% | 2.65%

Row | SMILES | growth inhibition [1] | growth inhibition [2] | growth inhibition [3] | growth inhibition [4] | growth inhibition [5] | growth inhibition [6]
22 | CN(C)CCC(=O)c1cccnc1 | 9.9% | -17.1% | -3.35% | -4.8% | 5.65% | -1.2%
23 | O=C(O)C(=Cc1cccc2ccc3ccccc3c12)C(=O)O | -8.7% | -17.2% | -4.8% | -4.45% | -1.8% | -6.2%
24 | C(#CCN1CCOCC1)CCCN1CCOCC1 | 1.2% | -38.7% | -2.45% | -17.4% | -15.2% | 10.2%
25 | CCOC(=O)c1ccc(N2C(=S)N(C(=O)c3ccccc3)C(=Nc3ccccc3)C2=Nc2ccccc2)cc1 | 11.2% | 3.15% | 5.25% | 1.35% | 3.85% | -37.4%
26 | Brc1ccccc1-c1nc2ccccc2[nH]1 | 4.1% | -4.4% | 4% | -63% | -6.1% | -2.55%
27 | COC(=O)N/N=C/c1oc(-c2cccc([N+](=O)[O-])c2)c(-c2cccc([N+](=O)[O-])c2)c1[N+](=O)[O-] | 19.4% | 30.1% | 16.5% | 22.6% | 21% | 22.6%
28 | NC(=O)C(=O)N/N=C1/c2ccccc2CC1C1(O)C(=O)Nc2c(Cl)cc(Cl)cc21 (stereo unspecified) | 50.4% | 30.9% | 38.5% | 16.6% | 3.55% | 44.2%
29 | COC(CN(C)C(=S)Nc1cccc2ccccc12)OC | -31.9% | -74% | -23.6% | -11.7% | -6.2% | -30.9%
30 | COC(=O)C1=C(C(=O)OC)C2CCC1O2 | -0.5% | -6% | -0.4% | -11.7% | 8.35% | -17.6%
31 | O=C1CCN(C(=O)C2=CC(=O)OC2)C1 | -15.2% | -1.8% | -5.1% | -33.6% | 5.15% | -2.2%
32 | CC(C)CNN(CC(C)C)C(N)=O | -32.7% | -25% | -19.8% | -24.7% | -25.6% | -20.1%
33 | OCCN(Cc1ccccn1)Cc1ccccn1 | 14% | -3.7% | 36.2% | 11.2% | 8.4% | 9%
34 | Cc1ccnc(-n2c(N)cc(=O)[nH]c2=S)c1 | -7.15% | 1.3% | 10.6% | -17.4% | 27.6% | 5.55%
35 | Cc1c2ccccc2nc(CSc2n[nH]c(=S)s2)[n+]1[O-] | -8.55% | 18.6% | 8% | -44.5% | 8.5% | 20%
36 | N#C/C(=C\c1c(Cl)cccc1Cl)c1ccc([N+](=O)[O-])cc1 | 7.65% | -0.2% | 16% | -4.45% | 48.8% | 5.1%
37 | O=[N+]([O-])c1ccc(NC(c2ccccc2)c2ccc3cccnc3c2O)cc1 (stereo unspecified) | -6.35% | -20.1% | 0.2% | -15.3% | -2.75% | -10.3%
38 | c1ccc2c(c1)C1CCCCCC21N1CCOCC1 (stereo unspecified) | 18% | 1.05% | -14.4% | -5.45% | -30.4% | 7.6%
39 | COc1cc2c(c(OC)c1OC)-c1ccc(SC)c(=O)cc1C(N=C(NC1OCC(OC(C)=O)C(OC(C)=O)C1OC(C)=O)SN(NC(=O)OCc1ccccc1)C(=O)OCc1ccccc1)CC2 (stereo unspecified) | 5.6% | 10.4% | 24.4% | -11.7% | -1.55% | 32.3%
40 | CSc1nc2c(nnn2C2OCC(O)C(O)C2O)c(=O)[nH]1 (stereo unspecified) | -10.7% | -0.5% | -11.9% | -4.3% | -6.1% | 6.4%
41 | CCOc1ccccc1NC(=O)Nc1cccc(C(F)(F)F)c1 | 68.8% | 60.5% | 76% (active) | 72.3% (active) | 76% (active) | 88.9% (active)
